# Assay results as given in PubChem BioAssay (NCI).
# Compounds without any hit were thinned out: in the full panel of roughly 83,000, 20% have a hit.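 The endpoint reported here, percent growth, reads 100 for growth as untreated, 0 for no net growth and -100 for all cells dead.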 Values without a mark were called inactive. Calls of active or inactive are those of the source.
# System: NCI-H460 lung
# Test: NCI-60 one-dose screen, 48 h (100 = growth as untreated, 0 = no growth, -100 = all killed)
# Settings: 10 µM unless noted
# Experimental: Growth inhibition of the NCI-H460 human Non-Small Cell Lung tumor cell line is measured as a screen for anti-cancer activity. Cells are grown in 96 well plates and exposed to the test compound for 48 hours. Compounds are tested at a single concentration, which is 10^-5 M for most compounds. The reported endpoint is percent growth (GI% or GIPRCNT), where numbers from 0 - 100% represent growth inhibition, and numbers from -100% - 0 represent cell death. For example, a value of 40 represents 60% growth inhibition. A value of 0 means no net growth occurred over the course of the experiment. A value of -40 indicates 40% of cells at the beginning of the experiment died by the end of the experiment. A value of -100 means all cells are dead at the end of the experiment.
# NCI-60 Human Tumor Cell Lines Screen was performed using the standard one-dose NCI protocol, which is described in more detail at https://dtp.cancer.gov/discovery_development/nci-60/default.htm.
# Compounds with GIPRCNT values below 10 were considered active. Activity score was based on GIPRCNT using the following formula: […]
# Score is 0 for GIPRCNT values of 100 or above, 50 for GIPRCNT values of 0, and 100 for GIPRCNT values of -100.
row,SMILES,growth
1,O=C(CN1CCN(c2cc3c(cc2F)c(=O)c(C(=O)O)cn3C2CC2)CC1)Nc1ccc(C(=O)/C=C/c2ccccc2)cc1,7.12% (active)
2,CCn1cc(C2NC(=O)c3cc(F)ccc3N2)c2cccc(Cl)c21 (stereo not given),6.22% (active)
3,O=C(CNc1c(Cl)cccc1Cl)Nc1ccc(-c2nc3ccccc3s2)cc1,91.2%
4,COc1ccc(-c2nc3sccn3c2-c2ccnc(NCCNS(=O)(=O)c3ccc(C(F)(F)F)cc3)n2)cc1,15.4%
5,O=C(Nc1ccc(Cl)cc1)c1cc(-c2ccc(F)cc2)c2sc(=O)[nH]c2n1,1.4% (active)
6,COc1ccc(C(=O)c2cc(OC)c(OC)c(OC)c2)cc1/C=C/C(=O)c1ccc(OC)c(OC)c1,18.4%
7,CC/C=C\C/C=C\C[C@H](O)C/C=C1/C(=O)C=C[C@H]1C/C=C\CCC(=O)OC,90.2% [8.25 µM]
8,COc1ccc(C2=CC(c3ccc(Oc4ccnc5cc(Cl)ccc45)c(OC)c3)c3c(nc(OC)[nH]c3=O)N2)cc1 (stereo not given),63.5%
9,NC(=O)c1c(NC(=O)c2ccc(OCC3CCCO3)cc2)sc2c1CCCC2 (stereo not given),106%
10,Clc1ccc(/C=C/c2nc(N3CCOCC3)c3nc(Cl)c(Cl)cc3n2)cc1,105%
11,Clc1ccc2c(c1)NC1(CCSc3ccccc31)n1nccc1-2 (stereo not given),103%
12,CCCCC[C@@H]1Cc2cc(O)c(C(=O)O)c3c2[C@H](C[C@@]2(CCCO2)O3)O1,121%
13,COc1ccc(/C=C2\Oc3cc(OCCN4CCCC4)ccc3C2=O)c(OC)c1,93.9%
14,COC(=O)CCCCCN=Cc1c(O)c(O)c(C(C)C)c2cc(C)c(-c3c(C)cc4c(C(C)C)c(O)c(O)c(C=NCCCCCC(=O)OC)c4c3O)c(O)c12,8.12% (active)
15,NC(=O)NNC(=O)c1ccccc1,103%
16,CCSc1nnc(Nc2ccc(C(C)C)cc2)s1,97.5%
17,CCn1cc(C(=O)O)c(=O)c2cc(F)c(N3CCN(S(=O)(=O)c4ccc(Cl)cc4Cl)CC3)cc21,10.9%
18,COc1cc(-c2cc(/C=C3\CCCCC3=O)[nH]n2)cc(OC)c1OC,104%
19,Cn1c(-c2nonc2NC(=O)c2ccc(F)cc2)nc2ccccc21,101%
20,O=S(=O)(NCCCNc1nccc(-c2c(-c3ccccc3)nc3sccn23)n1)c1ccc(F)cc1,47.9%

row,SMILES,growth
1,COc1cc(C2C3=C(COC3=O)Nc3c2ccc2c3CCCC2)cc2c1OCO2 (stereo not given),3.74% (active)
2,O=Nc1c(-c2c(O)[nH]c3ccc([N+](=O)[O-])cc23)[nH]c2ccc(O)cc12,-28.5% (active)
3,c1ccn2nnnc2c1,105%
4,COc1cc(Cn2c(-c3nonc3N)nc3ccccc32)ccc1C,11%
5,CC[C@H](C)[C@H]1NC(=O)[C@@H](N[C@](C)(O)[C@@H](N)CC(C)C)[C@@H](C)OC(=O)[C@H](Cc2ccc(OC)cc2)N(C)C(=O)[C@@H]2CCCN2C(=O)[C@H](CC(C)C)NC(=O)[C@@H](C)C(=O)[C@H](C(C)C)OC(=O)C[C@@H]1O,-11.8% (active)
6,COc1ccc(C(=O)c2cc(OC)c(OC)c(OC)c2)cc1/C=C/C(=O)c1ccc(O)cc1,9.99% (active)
7,Cc1sc(N=Nc2ccc(N(C)C)cc2)[n+]([O-])c1C,99.3%
8,Nc1c(C(=O)Nc2cccc([N+](=O)[O-])c2)sc2nc3c(cc12)C(O)CCC3 (stereo not given),28.2%
9,CC(C)C[C@H](NC(=O)Cn1ccc(NCc2ccccc2)cc1=O)B(O)O,60.5%
10,COc1ccc(Cl)cc1NC(N)=S,109%
11,CCC1=C[C@@H]2CN(C1)Cc1c([nH]c3ccccc13)[C@@](C(=O)OC)(c1cc3c(cc1OC)N(C=O)[C@H]1[C@@](O)(C(=O)OC)[C@H](OC(C)=O)[C@]4(CC)[C@@H]5C[C@@H]5CN5CC[C@]31[C@@H]54)C2,6.63% (active)
12,O=C(CC(O)c1ccncc1)c1ccccc1 (stereo not given),102%
13,CCN(CC)CCC(=O)c1cccc2ccccc12,110%
14,CCCCCCOc1ccc(C2(Cl)c3ccccc3N(C)c3ccccc32)cc1,-25.7% (active)
15,O=S(=O)(c1ccccc1)n1ccc(-c2ccc3c(c2)CCO3)n1,87.3%
16,CC/C=C\C/C=C\C[C@H]1C/C=C2/C(=O)C=C[C@H]2C/C=C\CCC(=O)O1,-5.43% (active)
17,NC(=O)c1ccc2c(c1)OCO2,109%
18,O=C(/C=C/CN1CCCCC1)Nc1cc2c(Nc3ccc(F)c(Cl)c3F)ncnc2cc1OCCOC(F)F,21.7%
19,Cc1cc(C(=O)CSc2nc3ccccc3c(=O)[nH]2)c(C)n1C,113%
20,CCOC(=O)c1cc(/C(=N\O)c2cc(OC)c(OC)c(OC)c2)n2c(C)cccc12,15.3%
